Assay results: PubChem BioAssay (NCI)
About 83,000 compounds went through this panel and 20% of them were active in at least one assay; those are over-represented in the sample as a whole.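 Plates (96-well) were seeded with cells, treated with compound at one concentration, and incubated for 48 hours before percent growth was determined.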 The source made the active and inactive calls. The calls were made as follows: active = growth percent below 10; inactive = the rest.

How the values were obtained:
Assay in all cases: NCI-60 one-dose screen, 48 h (100 = growth as untreated, 0 = no growth, -100 = all killed)
Details in all cases: 10 µM unless noted
HCT-15 colon = test system: HCT-15 colon
HT29 colon = test system: HT29 colon
SNB-75 CNS = test system: SNB-75 CNS
SNB-19 CNS = test system: SNB-19 CNS
U251 CNS = test system: U251 CNS
PC-3 prostate = test system: PC-3 prostate
SK-MEL-5 melanoma = test system: SK-MEL-5 melanoma
UACC-62 melanoma = test system: UACC-62 melanoma
SK-MEL-28 melanoma = test system: SK-MEL-28 melanoma
SK-MEL-2 melanoma = test system: SK-MEL-2 melanoma
EKVX NSCLC = test system: EKVX NSCLC
SN12C renal = test system: SN12C renal
UO-31 renal = test system: UO-31 renal
TK-10 renal = test system: TK-10 renal
ACHN renal = test system: ACHN renal
CAKI-1 renal = test system: CAKI-1 renal
A498 renal = test system: A498 renal
CCRF-CEM leukemia = test system: CCRF-CEM leukemia
MOLT-4 leukemia = test system: MOLT-4 leukemia
LOX IMVI melanoma = test system: LOX IMVI melanoma

Measured: growth

COc1c(B(O)O)cccc1-c1cc(C)c2c(ccc3[nH]ncc32)n1
inactive: HCT-15 colon 95.2% | HT29 colon 88.2% | SNB-19 CNS 91.1% | U251 CNS 87.8% | PC-3 prostate 84.3% | SK-MEL-5 melanoma 88.9% | UACC-62 melanoma 98.8% | SK-MEL-28 melanoma 116% | SK-MEL-2 melanoma 116% | EKVX NSCLC 65.8% | SN12C renal 60.5% | UO-31 renal 21.6% | TK-10 renal 29.2% | ACHN renal 55.7% | CCRF-CEM leukemia 63.3% | MOLT-4 leukemia 64.2%
active: SNB-75 CNS -29.9% | CAKI-1 renal -17.9% | A498 renal 8.91%

COc1ccc(/C=C(\C#N)n2nnc3cc(Cl)ccc32)cc1
inactive: PC-3 prostate 18.8% | SK-MEL-28 melanoma 31.3% | SK-MEL-2 melanoma 26.1% | EKVX NSCLC 11.4% | SN12C renal 11.7% | UO-31 renal 25.9% | TK-10 renal 25.6% | ACHN renal 14.6% | CAKI-1 renal 32.7% | CCRF-CEM leukemia 12.4% | MOLT-4 leukemia 14.2%
active: HCT-15 colon 0.0447% | HT29 colon 2.07% | SNB-75 CNS -47.6% | SNB-19 CNS 9.63% | U251 CNS 5.37% | SK-MEL-5 melanoma -17.5% | UACC-62 melanoma 9.49% | A498 renal -23.5%

CC(=O)N1N=C(c2ccc(C(F)(F)F)c(F)c2)CC1c1[nH]c(C)c(C(=O)NCC(F)(F)F)c1C (centres undefined)
inactive: HCT-15 colon 95.3% | HT29 colon 78.5% | SNB-19 CNS 47.9% | U251 CNS 78.8% | PC-3 prostate 70.8% | SK-MEL-5 melanoma 81.7% | UACC-62 melanoma 87.7% | SK-MEL-28 melanoma 69.8% | SK-MEL-2 melanoma 106% | EKVX NSCLC 88.4% | SN12C renal 50.1% | UO-31 renal 26% | TK-10 renal 68.5% | ACHN renal 18.7% | CAKI-1 renal 58.7% | A498 renal 54.9% | CCRF-CEM leukemia 90% | MOLT-4 leukemia 82.6%
active: SNB-75 CNS -8.37%

O=C(NNC(=O)c1ccc(NC(=O)c2ccccn2)cc1)Nc1ccc([N+](=O)[O-])cc1
inactive: HCT-15 colon 100% | HT29 colon 110% | SNB-75 CNS 81.4% | SNB-19 CNS 83.6% | U251 CNS 78.5% | PC-3 prostate 94.5% | SK-MEL-5 melanoma 102% | UACC-62 melanoma 94% | SK-MEL-2 melanoma 106% | EKVX NSCLC 102% | SN12C renal 96.6% | UO-31 renal 75.8% | TK-10 renal 101% | ACHN renal 95.5% | CAKI-1 renal 91.6% | A498 renal 104% | CCRF-CEM leukemia 103% | MOLT-4 leukemia 103%

Cn1cc(-c2csc(-c3c[nH]c4ccc(Br)cc34)n2)c2ccnc(Cl)c21
inactive: HT29 colon 20.8% | SNB-75 CNS 85.2% | SNB-19 CNS 81.7% | U251 CNS 33.4% | PC-3 prostate 50.2% | SK-MEL-5 melanoma 71.7% | UACC-62 melanoma 68.8% | SK-MEL-28 melanoma 71.7% | SK-MEL-2 melanoma 85.4% | EKVX NSCLC 69.1% | SN12C renal 67.5% | UO-31 renal 48.8% | TK-10 renal 56.3% | ACHN renal 39.2% | CAKI-1 renal 66.5% | A498 renal 51.6% | CCRF-CEM leukemia 39.5% | MOLT-4 leukemia 56.4%
active: HCT-15 colon -0.791%

Cn1cc(C(=O)c2nc(-c3c[nH]c4ccccc34)no2)c2cc(F)ccc21
active: HT29 colon 8.8%
inactive: HCT-15 colon 33.2% | SNB-75 CNS 27.4% | SNB-19 CNS 38.8% | U251 CNS 28.5% | PC-3 prostate 41.9% | SK-MEL-5 melanoma 25.3% | UACC-62 melanoma 31.7% | SK-MEL-28 melanoma 64.6% | SK-MEL-2 melanoma 26.9% | EKVX NSCLC 57.5% | SN12C renal 59.5% | UO-31 renal 42.4% | TK-10 renal 57.6% | ACHN renal 49.6% | CAKI-1 renal 32.9% | A498 renal 25.3% | CCRF-CEM leukemia 23.9%

Nc1cc(C(=O)NC[C@H]2CN(c3ccc(N4CCC(C(=O)O)CC4)cc3)C(=O)O2)ccc1Cl
inactive: HCT-15 colon 102% | HT29 colon 104% | SNB-75 CNS 84.8% | SNB-19 CNS 98.7% | U251 CNS 103% | PC-3 prostate 101% | SK-MEL-5 melanoma 103% | UACC-62 melanoma 95.8% | SK-MEL-28 melanoma 109% | SK-MEL-2 melanoma 115% | EKVX NSCLC 95.3% | SN12C renal 98.8% | UO-31 renal 80.4% | TK-10 renal 104% | ACHN renal 101% | CAKI-1 renal 87.7% | A498 renal 95.8% | CCRF-CEM leukemia 104% | MOLT-4 leukemia 99.4%

COc1ccccc1NC(=O)N=Nc1c(O)[nH]c2ccccc12
inactive: HCT-15 colon 94.4% | HT29 colon 105% | SNB-75 CNS 82.7% | SNB-19 CNS 89.7% | U251 CNS 97.3% | PC-3 prostate 89.7% | SK-MEL-5 melanoma 94.1% | UACC-62 melanoma 79.2% | SK-MEL-28 melanoma 104% | SK-MEL-2 melanoma 100% | EKVX NSCLC 83.9% | SN12C renal 93.5% | UO-31 renal 58.7% | TK-10 renal 118% | ACHN renal 93% | CAKI-1 renal 73.3% | A498 renal 90.7% | CCRF-CEM leukemia 89.9% | MOLT-4 leukemia 93.4%

O=C(CN1C(=O)S/C(=C\C(Cl)=C\c2ccccc2)C1=O)NCCc1ccc(O)cc1
inactive: HT29 colon 16.6% | SNB-75 CNS 22% | SNB-19 CNS 34.3% | U251 CNS 19.3% | PC-3 prostate 24.7% | SK-MEL-5 melanoma 46% | SK-MEL-28 melanoma 20.7% | EKVX NSCLC 44.4% | SN12C renal 16% | TK-10 renal 24.1% | CAKI-1 renal 39.3% | A498 renal 94.2%
active: HCT-15 colon 0.727% | UACC-62 melanoma 8.67% | SK-MEL-2 melanoma 6.1% | UO-31 renal -50.7% | ACHN renal -69.3% | CCRF-CEM leukemia 6.23% | MOLT-4 leukemia 5.15%

CCC(=O)Oc1ccc(-c2ccccc2)cc1Br
inactive: HCT-15 colon 105% | HT29 colon 101% | SNB-75 CNS 95.1% | SNB-19 CNS 112% | U251 CNS 103% | PC-3 prostate 95.4% | SK-MEL-5 melanoma 98.3% | UACC-62 melanoma 109% | SK-MEL-2 melanoma 110% | EKVX NSCLC 102% | SN12C renal 104% | UO-31 renal 102% | TK-10 renal 101% | ACHN renal 113% | CAKI-1 renal 98.7% | A498 renal 63.5% | CCRF-CEM leukemia 102% | MOLT-4 leukemia 111%

CCn1cc(C(=O)O)c(=O)c2cc(F)c(N3CCN(CC(=O)Nc4ccc(S(=O)(=O)Nc5nccc(C)n5)cc4)C(C)C3)c(F)c21 (centres undefined)
active: SK-MEL-5 melanoma -93.3%
inactive: HCT-15 colon 100% | HT29 colon 117% | SNB-75 CNS 95.7% | SNB-19 CNS 98.7% | U251 CNS 110% | PC-3 prostate 98% | UACC-62 melanoma 94.2% | LOX IMVI melanoma 95.6% | SK-MEL-2 melanoma 119% | EKVX NSCLC 111% | SN12C renal 98% | UO-31 renal 83.3% | TK-10 renal 129% | ACHN renal 102% | CAKI-1 renal 88.6% | A498 renal 111% | CCRF-CEM leukemia 102% | MOLT-4 leukemia 123%

CCOC(=O)C/C(=N\Nc1cc(=O)[nH]c2ccc(Br)cc12)C(=O)OCC
inactive: HCT-15 colon 99.3% | HT29 colon 107% | SNB-75 CNS 88.2% | SNB-19 CNS 99.5% | U251 CNS 108% | PC-3 prostate 87.4% | SK-MEL-5 melanoma 95.1% | UACC-62 melanoma 90.6% | SK-MEL-2 melanoma 103% | EKVX NSCLC 109% | SN12C renal 100% | UO-31 renal 71.4% | TK-10 renal 126% | ACHN renal 95.7% | CAKI-1 renal 83.1% | A498 renal 122%
active: CCRF-CEM leukemia -36.7% | MOLT-4 leukemia -15.7%

COc1cc2c(c(OC)c1OC)CCC(c1cccc(C(=O)Nc3ccc(C#N)cc3)c1)O2 (centres undefined)
active: SK-MEL-5 melanoma -12.7% | MOLT-4 leukemia -14.4%
inactive: HCT-15 colon 59.7% | HT29 colon 69.3% | SNB-75 CNS 57.3% | SNB-19 CNS 58.7% | U251 CNS 64.2% | PC-3 prostate 14% | UACC-62 melanoma 24.6% | SK-MEL-28 melanoma 58.8% | SK-MEL-2 melanoma 50.7% | EKVX NSCLC 60.1% | SN12C renal 46.6% | UO-31 renal 25% | TK-10 renal 57.6% | ACHN renal 39.8% | CAKI-1 renal 43.4% | A498 renal 50.8% | CCRF-CEM leukemia 10.5%

CCCCCCCCCCCCCCCCCCOc1ccccc1CC(=O)OCC[N+](C)(C)C
inactive: HCT-15 colon 57.5% | SNB-19 CNS 29.9% | SK-MEL-5 melanoma 25.3% | UACC-62 melanoma 18.6% | SK-MEL-28 melanoma 64.8% | SK-MEL-2 melanoma 64.8% | EKVX NSCLC 46.9% | SN12C renal 10% | UO-31 renal 61.3% | TK-10 renal 18% | ACHN renal 55.8% | A498 renal 45.1%
active: HT29 colon 8.73% | SNB-75 CNS -16.4% | U251 CNS -76.6% | PC-3 prostate 5.84% | CAKI-1 renal 9.52% | CCRF-CEM leukemia 5.24% | MOLT-4 leukemia -7.37%

O=C(Nc1nc2ccc(C(=O)N3CCN(/C=C/c4ccccc4)CC3)cc2s1)c1ccc(NCCc2ccccc2)c([N+](=O)[O-])c1
inactive: HCT-15 colon 22.4% | SNB-75 CNS 79% | SNB-19 CNS 70.2% | U251 CNS 42.3% | PC-3 prostate 45% | SK-MEL-5 melanoma 15% | UACC-62 melanoma 58.3% | SK-MEL-28 melanoma 76% | SK-MEL-2 melanoma 87.6% | EKVX NSCLC 50.6% | SN12C renal 61.3% | UO-31 renal 37.8% | TK-10 renal 87.7% | ACHN renal 80.9% | CAKI-1 renal 50.6% | A498 renal 48.3% | CCRF-CEM leukemia 22.8%
active: HT29 colon 5.52%

CCCCCCCCCCCCCCCCOCCCOP(=O)(O)C1CCCN(O)C1=O (centres undefined)
active: HCT-15 colon 7.93% | SK-MEL-5 melanoma -65.8% | UACC-62 melanoma -13% | UO-31 renal 5.07% | A498 renal 1.39% | CCRF-CEM leukemia 5.85% | MOLT-4 leukemia 7.18%
inactive: HT29 colon 23.1% | SNB-75 CNS 22.8% | SNB-19 CNS 22% | U251 CNS 18.7% | PC-3 prostate 13.5% | SK-MEL-28 melanoma 38.3% | SK-MEL-2 melanoma 36% | EKVX NSCLC 33.9% | SN12C renal 16.3% | TK-10 renal 33.1% | ACHN renal 10.5% | CAKI-1 renal 16.6%
